Structures are written as SMILES. This is part of a sample that, as a whole, favours compounds with a hit. Of some 83,000 tested, about 20% had one in any assay.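 Percent growth is the endpoint: 0 to 100 indicates growth inhibition (40 means 60% inhibition), 0 means no net growth, and negative values indicate cell death.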 Values without a mark were called inactive. Activity calls are given as the source filed them. How the source made its calls: active means growth percent below 10; inactive means the rest.

Eight compounds from PubChem BioAssay (NCI) can be followed below.

Some test systems named below: HCT-15 colon; SNB-75 CNS; SNB-19 CNS; U251 CNS; PC-3 prostate; SK-MEL-5 melanoma; UACC-62 melanoma; SK-MEL-28 melanoma; SK-MEL-2 melanoma; EKVX NSCLC; SN12C renal; UO-31 renal; TK-10 renal; ACHN renal; CAKI-1 renal; A498 renal; CCRF-CEM leukemia; MOLT-4 leukemia; LOX IMVI melanoma.
Assay in all cases: NCI-60 one-dose screen, 48 h (100 = growth as untreated, 0 = no growth, -100 = all killed)
What all share (conditions): 10 µM

As to `COC1=C[C@]23CCC(=O)N2CCc2cc4c(cc2[C@@H]3[C@@H]1OC(=O)CCCC(C)C)OCO4`, the growth was 23.1% in the experiment with HCT-15 colon; 120% with SNB-75 CNS; 28% in the experiment on SNB-19 CNS; 43.3% in the experiment with U251 CNS; 42.5% in the experiment with PC-3 prostate; 25.9% in the experiment with SK-MEL-5 melanoma. Moreover, the growth was 61% with UACC-62 melanoma; 64.4% with SK-MEL-28 melanoma; 101% in the experiment with SK-MEL-2 melanoma; 80.4% in the experiment with EKVX NSCLC; 104% in the experiment on SN12C renal; 36.3% in the experiment on UO-31 renal. The growth in the experiment on TK-10 renal is 66.1%; with ACHN renal, 32.1%; in the experiment with CAKI-1 renal, 48%; in the experiment with A498 renal, 25%; with CCRF-CEM leukemia, 59.7%; in the experiment on MOLT-4 leukemia it was 9.63% (active).

Consider `Cc1ccc(-c2ccc(SCC(=O)Nc3ccc(S(N)(=O)=O)cc3Br)nn2)cc1`, for which the growth was 9.74% (active) in the experiment on HCT-15 colon; 68% with SNB-75 CNS; 39.5% in the experiment on SNB-19 CNS; -45.8% (active) in the experiment with U251 CNS; 18.4% in the experiment with PC-3 prostate; 60% with UACC-62 melanoma. Also, the growth with LOX IMVI melanoma was -66.4% (active); in the experiment with SK-MEL-28 melanoma it was 60.9%; in the experiment on SK-MEL-2 melanoma, 80.6%; with EKVX NSCLC it was 62.5%; in the experiment on SN12C renal, 39.5%; in the experiment on UO-31 renal, 70.6%. The growth in the experiment with TK-10 renal was 84.7%; with ACHN renal it was 11.7%; with CAKI-1 renal, 56.9%; in the experiment on A498 renal it was 87.2%; in the experiment on CCRF-CEM leukemia it was 93.4%; in the experiment on MOLT-4 leukemia, 89.9%.

In the case of `CCOC(=O)C1=C(N)N(c2ccc(C)cc2)C2=C(C(=O)CC(C)(C)C2)C1c1ccccc1OC` (configuration not stated), the growth in the experiment with HCT-15 colon was 98.4%; in the experiment with SNB-75 CNS it was 105%; with SNB-19 CNS, 93.1%; in the experiment on U251 CNS, 104%; in the experiment on PC-3 prostate it was 93.5%; with SK-MEL-5 melanoma, 100%. Also, the growth in the experiment with UACC-62 melanoma was 89.8%; in the experiment with LOX IMVI melanoma, 104%; in the experiment with SK-MEL-28 melanoma, 104%; in the experiment on SK-MEL-2 melanoma, 110%; with EKVX NSCLC, 92.2%; in the experiment on SN12C renal it was 99.6%. The growth with UO-31 renal was 78.7%; in the experiment on TK-10 renal it was 107%; with ACHN renal, 103%; in the experiment with CAKI-1 renal it was 97.7%; in the experiment on A498 renal, 102%; in the experiment with CCRF-CEM leukemia it was 99%. For the same compound, the growth in the experiment on MOLT-4 leukemia was 106%.

Regarding `CC(=O)Nc1nc(-c2ccc(N3CCN(C)CC3)c(NS(=O)(=O)c3ccc(C(F)(F)F)cc3)c2)cs1`, the growth was -67.7% (active) with HCT-15 colon; 1.07% (active) in the experiment on SNB-75 CNS; 45.6% with SNB-19 CNS; 23.1% with U251 CNS; 30.3% in the experiment on PC-3 prostate; 7.11% (active) in the experiment with SK-MEL-5 melanoma. The growth in the experiment with UACC-62 melanoma was 6.26% (active); with LOX IMVI melanoma it was -85.4% (active); in the experiment on SK-MEL-28 melanoma it was 5.39% (active); in the experiment on SK-MEL-2 melanoma it was 7.74% (active); in the experiment with EKVX NSCLC, 72.2%; with SN12C renal it was 13.7%. The growth is 24.9% in the experiment on UO-31 renal; 10.8% with TK-10 renal; 5.92% (active) in the experiment on ACHN renal; 13.5% in the experiment on CAKI-1 renal; 52.3% with A498 renal; -13.4% (active) with CCRF-CEM leukemia.

Take `O=C1Nc2cc(-c3ccc(NC(=O)c4cccs4)cc3)ccc2/C1=C/c1ccc[nH]1`: the growth is 47.6% in the experiment with HCT-15 colon; 138% in the experiment with SNB-75 CNS; 87.1% in the experiment on SNB-19 CNS; 65.9% in the experiment with U251 CNS; 65.6% with PC-3 prostate; 63.6% in the experiment on SK-MEL-5 melanoma. Besides, the growth in the experiment on UACC-62 melanoma is 80.8%; in the experiment with LOX IMVI melanoma, 55.7%; in the experiment on SK-MEL-28 melanoma, 101%; in the experiment on SK-MEL-2 melanoma it was 83.5%; with EKVX NSCLC, 55.2%; in the experiment with SN12C renal, 65.3%. Besides, the growth in the experiment with UO-31 renal was 82.1%; in the experiment with TK-10 renal, 112%; with ACHN renal it was 82%; in the experiment on CAKI-1 renal, 89.7%; with A498 renal, 151%; with CCRF-CEM leukemia, 41.8%. Moreover, in the experiment with MOLT-4 leukemia, the growth is 37.4%.

Consider `Cc1ccc(C(=O)NNC(=O)CSc2nc3ccccc3c(=O)[nH]2)cc1`, for which the growth with HCT-15 colon is 103%; in the experiment on SNB-75 CNS, 83.1%; in the experiment on SNB-19 CNS, 92.8%; in the experiment with U251 CNS, 104%; with PC-3 prostate, 90.4%; in the experiment on SK-MEL-5 melanoma, 98.7%. Also, the growth in the experiment on UACC-62 melanoma is 89.4%; with LOX IMVI melanoma, 96.3%; in the experiment on SK-MEL-28 melanoma, 104%; with SK-MEL-2 melanoma it was 107%; with EKVX NSCLC it was 97.2%; in the experiment on SN12C renal it was 94.1%. Besides, the growth with UO-31 renal is 75.2%; in the experiment on TK-10 renal it was 107%; with ACHN renal, 107%; with CAKI-1 renal it was 95.7%; in the experiment with A498 renal, 94.6%; in the experiment with CCRF-CEM leukemia, 98.8%. In the experiment on MOLT-4 leukemia, the growth was 96.4%.

Take `O=C(NC(=S)N1CCN(c2ncnc3c2cnn3-c2ccccc2)CC1)c1ccc(Cl)cc1`: the growth in the experiment on HCT-15 colon was 52.3%; in the experiment on SNB-75 CNS it was 2.35% (active); in the experiment with SNB-19 CNS, 28.2%; in the experiment with U251 CNS, 38.3%; in the experiment on PC-3 prostate, 47.3%; in the experiment with UACC-62 melanoma, 68.9%. Besides, the growth in the experiment with LOX IMVI melanoma is 14.3%; in the experiment on SK-MEL-28 melanoma, 82.5%; with SK-MEL-2 melanoma it was 88.8%; in the experiment on EKVX NSCLC, 62.7%; in the experiment with SN12C renal, 28.3%; in the experiment with UO-31 renal, 40%. For the same compound, the growth in the experiment on TK-10 renal was 109%; in the experiment with ACHN renal it was 24.5%; with CAKI-1 renal, 27.7%; with A498 renal it was 68.4%; with MOLT-4 leukemia, 81.6%.

Regarding `O=C1Nc2ccc(Cl)cc2/C1=C/c1cccc(OCc2ccccn2)c1`, the growth in the experiment on HCT-15 colon was -66.8% (active); in the experiment with SNB-75 CNS, 34.8%; with SNB-19 CNS it was 0.791% (active); with U251 CNS, -90.7% (active); in the experiment with PC-3 prostate it was -9.7% (active); with SK-MEL-5 melanoma, -47.3% (active). Besides, the growth in the experiment with UACC-62 melanoma is -81.2% (active); in the experiment with LOX IMVI melanoma it was -89.9% (active); in the experiment with SK-MEL-28 melanoma, -49.2% (active); in the experiment on SK-MEL-2 melanoma, -50.6% (active); with EKVX NSCLC, 10.7%; with SN12C renal, -50.6% (active). The growth was 8.26% (active) in the experiment with UO-31 renal; 10.5% in the experiment with TK-10 renal; -40.3% (active) with ACHN renal; -7.95% (active) in the experiment with CAKI-1 renal; 95% with A498 renal; -23.1% (active) with CCRF-CEM leukemia. In the experiment with MOLT-4 leukemia, the growth is 4.5% (active).
